15 molecules from PubChem BioAssay (NCATS) can be followed below.

The list shows a part of the results. Records with an inconclusive call do not appear. The source made the active and inactive calls. Calls come from the whole dose curve.
% is set by controls: 0 for no effect and ±100 for the full control effect; potency is the fitted concentration of half-maximal effect.

The target in this assay is Polyprotein P1234 (Chikungunya virus (strain S27-African prototype)) (UniProt Q8JUX6). Description: Selectivity profile for inhibitors of NSP2Pro chikungunya virus (CHIKV): Endogenous NS2/3 peptide Counterscreen (AID 1964103). Note: nearly all actives have a fitted effect of over 55% in size. To be noted: Purified CHIKV nsP2 protease, endogenous NS2/3 peptide cleavage; series mostly up to 51 µM; activity change, negative = inhibition: at the top concentration. The source says: PI: Natalia J. Martinez Ph.D.
Sequence of Polyprotein P1234 (Chikungunya virus (strain S27-African prototype)) (Q8JUX6 whole entry, looked up): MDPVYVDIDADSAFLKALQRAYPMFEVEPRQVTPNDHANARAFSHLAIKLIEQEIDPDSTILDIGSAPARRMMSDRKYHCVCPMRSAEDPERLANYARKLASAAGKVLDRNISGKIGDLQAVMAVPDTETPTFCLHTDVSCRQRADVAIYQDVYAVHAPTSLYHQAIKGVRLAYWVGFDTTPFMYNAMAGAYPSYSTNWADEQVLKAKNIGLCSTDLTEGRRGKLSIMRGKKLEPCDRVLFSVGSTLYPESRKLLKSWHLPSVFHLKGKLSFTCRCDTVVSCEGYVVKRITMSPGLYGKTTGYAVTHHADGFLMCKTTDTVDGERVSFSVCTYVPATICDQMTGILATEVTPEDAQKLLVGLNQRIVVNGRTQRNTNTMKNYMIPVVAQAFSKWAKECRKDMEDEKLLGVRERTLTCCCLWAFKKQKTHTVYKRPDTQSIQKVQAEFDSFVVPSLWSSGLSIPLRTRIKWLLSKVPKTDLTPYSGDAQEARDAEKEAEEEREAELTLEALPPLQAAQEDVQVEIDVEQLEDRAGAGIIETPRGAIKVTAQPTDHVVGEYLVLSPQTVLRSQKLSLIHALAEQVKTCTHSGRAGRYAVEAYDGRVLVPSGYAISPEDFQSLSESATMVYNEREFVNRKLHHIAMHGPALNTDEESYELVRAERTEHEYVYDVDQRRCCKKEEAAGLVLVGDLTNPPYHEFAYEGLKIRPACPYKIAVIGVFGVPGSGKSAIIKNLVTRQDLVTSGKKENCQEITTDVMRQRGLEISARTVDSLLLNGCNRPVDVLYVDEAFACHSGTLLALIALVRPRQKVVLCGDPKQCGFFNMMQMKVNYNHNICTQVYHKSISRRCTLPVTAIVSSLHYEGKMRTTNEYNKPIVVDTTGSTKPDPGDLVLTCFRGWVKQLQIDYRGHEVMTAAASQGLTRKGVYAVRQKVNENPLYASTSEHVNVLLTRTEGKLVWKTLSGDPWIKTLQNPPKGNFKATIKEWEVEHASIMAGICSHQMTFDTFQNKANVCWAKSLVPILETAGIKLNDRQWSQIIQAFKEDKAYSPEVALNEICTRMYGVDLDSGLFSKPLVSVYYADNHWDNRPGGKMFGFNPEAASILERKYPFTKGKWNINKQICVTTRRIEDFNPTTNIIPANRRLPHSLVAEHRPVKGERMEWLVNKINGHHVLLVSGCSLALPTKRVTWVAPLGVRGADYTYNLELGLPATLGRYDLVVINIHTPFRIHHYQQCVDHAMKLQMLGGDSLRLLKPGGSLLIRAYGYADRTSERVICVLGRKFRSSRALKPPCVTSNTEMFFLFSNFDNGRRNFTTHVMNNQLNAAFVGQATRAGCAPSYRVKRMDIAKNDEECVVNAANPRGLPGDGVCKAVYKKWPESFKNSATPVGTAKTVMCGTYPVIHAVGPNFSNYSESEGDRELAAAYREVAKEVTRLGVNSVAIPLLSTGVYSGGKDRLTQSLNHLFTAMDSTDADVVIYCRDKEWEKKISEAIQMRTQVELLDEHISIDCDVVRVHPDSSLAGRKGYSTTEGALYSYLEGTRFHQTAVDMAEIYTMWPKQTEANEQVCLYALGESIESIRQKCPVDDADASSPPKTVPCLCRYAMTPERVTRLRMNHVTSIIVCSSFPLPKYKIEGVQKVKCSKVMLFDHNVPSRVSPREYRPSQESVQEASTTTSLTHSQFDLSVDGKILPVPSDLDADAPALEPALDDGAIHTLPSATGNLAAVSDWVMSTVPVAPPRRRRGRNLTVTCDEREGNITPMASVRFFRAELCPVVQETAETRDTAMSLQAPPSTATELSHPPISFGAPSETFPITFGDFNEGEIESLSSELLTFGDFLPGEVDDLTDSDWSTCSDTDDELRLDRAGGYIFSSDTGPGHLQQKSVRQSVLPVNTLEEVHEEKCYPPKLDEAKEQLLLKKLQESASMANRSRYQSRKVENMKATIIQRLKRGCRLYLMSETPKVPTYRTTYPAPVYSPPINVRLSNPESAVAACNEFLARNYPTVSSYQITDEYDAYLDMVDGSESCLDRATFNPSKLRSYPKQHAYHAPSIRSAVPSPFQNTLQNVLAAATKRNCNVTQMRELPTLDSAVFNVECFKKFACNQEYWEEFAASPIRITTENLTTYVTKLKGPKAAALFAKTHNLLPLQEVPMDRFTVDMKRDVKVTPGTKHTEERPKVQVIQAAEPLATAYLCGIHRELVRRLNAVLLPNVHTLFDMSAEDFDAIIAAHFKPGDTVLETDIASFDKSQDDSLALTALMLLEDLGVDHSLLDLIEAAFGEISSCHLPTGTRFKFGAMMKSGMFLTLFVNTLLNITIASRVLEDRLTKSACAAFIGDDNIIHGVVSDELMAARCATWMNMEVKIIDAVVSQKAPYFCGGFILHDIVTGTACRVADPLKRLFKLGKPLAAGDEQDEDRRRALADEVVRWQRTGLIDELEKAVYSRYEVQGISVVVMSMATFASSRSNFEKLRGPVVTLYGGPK
National Center for Advancing Translational Sciences (NCATS),
National Institute of Health (NIH), Rockville, Maryland
Chikungunya virus (CHIKV) is a mosquito-borne RNA virus that has emerged as one of the most important global arboviral threats in the last decade. Although the first CHIKV vaccine has recently been FDA approved for use in healthy adults at increased risk, to date, there are no available antiviral drugs for CHIKV infection. CHIKV nsP2 protease plays a crucial role in the processing of the viral polypeptide precursor to release enzymes required for viral replication, thus making it a promising drug target for antiviral discovery. Here, we established a high-throughput pipeline to identify small molecule inhibitors of nsP2 proteolytic activity. The pipeline is composed of a suite of 1,536-well in vitro assays to support quantitative high-throughput (qHTS) screening campaigns. Specifically, we developed a fluorescence resonance energy transfer (FRET)-based assay using a fluorogenic peptide substrate encompassing an endogenous cleavage site and purified recombinant protease domain (nsP2pro). Using this assay, we interrogated ~37,000 small molecules, including those in drug repurposing libraries as well as chemically diverse and medicinal chemistry-friendly compounds. Hits were selected for follow-up validation against full-length nsP2 and an additional peptide. FRET-based 1,536-well assays for papain, hepatitis C virus NS3-4A, and human furin proteases were implemented to characterize compound selectivity. […] Novel compounds were identified to be potential nsP2 inhibitors and molecular docking analyses were performed to explain the binding mode of selected hits. In vitro antiviral activity was evaluated for a subset of compounds using a high-throughput CHIKV infection assay. To our knowledge, the pipeline presented here is unprecedented for CHIKV antiviral discovery research.
PROTOCOL TABLE (as described by Inglese J, Shamu CE and Guy RK. 2007)
SEQUENCE No. (e.g., 1, 2, 3, etc.); […] (e.g., Cells, Incubation, Reagent, etc.); VALUE; DESCRIPTION.
1; Control / Compound; 20 nL; Echo 655 acoustic dispenser, Greiner 1536-well solid bottom black plate.
2; Enzyme; 4 uL; BioRAPTR FRD liquid dispenser (Beckman Coulter).
3; Incubation; 15 min; room temperature.
4; Reagent; 4 uL; 2.5 uM endogenous NS2/3 peptide substrate.
5; Incubation; 1 hr; room temperature.
6; Detection; Fluorescence; WiewLux microplate reader (PerkinElmer), 525 nm excitation, 598/25 nm emission.
NOTES (numbers refer to sequence numbers above).
1. Briefly, 20 nL DMSO, positive control ZnAc (20nM final concentration), and test compounds were transferred into a 1,536-well solid bottom black plate (789176-F, Greiner One) via Echo 655 acoustic dispenser (Beckman Coulter). For primary screens, compounds were tested at 7 concentrations, 1:3 dilution points ranging from 25 uM to 34 nM. Follow-up confirmatory screens were carried out at 11 concentrations, 1:3 dilution points from 25 uM to 0.42 nM.
2. Four uL nsP2pro enzyme mix (150 nM final concentration) in 10 mM Tris-HCl pH 8.0 with 0.01% Tween 20 assay buffer was dispensed into the plate using a BioRAPTR FRD liquid dispenser (Beckman Coulter).
3. The plate was incubated at room temperature (protected from light) for 15 min
4. Four microliter of endogenous NS2/3 peptide substrate (peptide 3: TMR-[…]/APSYR-K-QSY7; 2.5 uM final concentration) in assay buffer was added to the plate.
5. After 1 hour, plates were immediately read on a ViewLux high-throughput CCD imager (Exposure = 10 sec, Gain = High, Speed = Slow, Binning = 2X). The above assay was also incorporated in the NCATS HTS facility41, which allowed for robotic liquid and compound dispensing, microplate handling, and fluorescence reading.
Inglese J, Shamu CE and Guy RK, Reporting data from high throughput screening of small molecule libraries, Nature Chemical Biology, 2007, 3(8): 438-441. doi.org/10.1038/nchembio0807-438.
Turning to `Oc1ccc(OC2CCCCO2)cc1` (stereo not given), the “activity change, negative = inhibition” value was -6.04% (inactive).
In the case of `O=C(O)c1cccc(-n2[nH]c(-c3ccccc3)cc2=O)c1`, the “activity change, negative = inhibition” value was 76.4% (inactive).
On to `CCOc1ccc(N(Cc2ccccc2)C(=O)c2nc(S(C)(=O)=O)ncc2Cl)cc1`, for which the Potency was 4.61 µM (active).
With `C[C@@H]1C[C@@H](O)[C@@]23CO[C@]2(CO)C[C@@H](O)CC3[C@@]12CC(c1ccoc1)OC2=O` (stereo not given in full), the call was inactive.
In the case of `CCC(C)C(=O)OC1C(C)C2(O)C(C=C(CO)CC3(O)C(=O)C(C)=CC32)C2C(C)(C)C12OC(=O)C(C)C` (stereo not given), the “outcome” value was “inactive [at 17.2 µM]”.
Turning to `Cn1nnnc1Sc1ncnc2n[nH]c(-c3cccc(S(C)(=O)=O)c3)c12`, the Potency is 4.47 µM (active).
For the molecule `CO[C@]1(NC(=O)CSC(F)F)C(=O)N2C(C(=O)O)=C(CSc3nnnn3CCO)CO[C@H]21`, the “activity change, negative = inhibition” value was 1.15% (inactive).
Still for that read-out and setting: next, `CCc1ccccc1NC(=O)c1cnn(-c2ccc(F)cc2)c1C1CCNCC1`: -19.4% (inactive); `CC(=O)N[C@@H](C(=O)O[C@H]1CCC(C)(C)[C@@H]2CCC3=C(COC3=O)[C@@]12C)C(C)C`: -0.53% [at 33.5 µM] (inactive).
Take `N#CSc1cc(SC#N)c(N)nc1N`: the Potency is 0.206 µM (active).
On to `CC1=C(/C=C/C(C)=C/C=C/C(C)=C/C=C/C=C(C)/C=C/C=C(C)/C=C/C2=C(C)CCCC2(C)C)C(C)(C)CCC1`, for which the “activity change, negative = inhibition” value is -19.9% (inactive).
Same read-out and setting: next, `Cc1c(S(=O)(=O)O)oc2c1C(=O)C(=O)c1c-2ccc2c1CCCC2(C)C`: -3.07% (inactive); `C[C@@H]1[C@H](O)[C@@H]2OC(=O)C3=C2[C@H](CCC3)[C@@]12C[C@@H](c1ccoc1)OC2=O`: 4.66% [at 33.5 µM] (inactive).
Turning to `CCOc1ccc(NC(=O)c2c(NC(=O)Cc3ccccc3)sc3c2CCCCC3)cc1`, the Potency was 16.3 µM (active).
The same measure, in the same setting: next, `CCOc1ccc(NC(=O)c2c(NC(=O)Cc3ccccc3)sc3c2CCC(C)C3)cc1` (stereo not given): 13 µM (active).
